The source made the active and inactive calls. Unless noted, the rule behind the calls is not given here.
Experiments:
[1] = blood-stage malaria parasite viability loss – strain 3D7, DAPI fluorescence, 100 nL, primary screen (AID 1184);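 note: parasites grown inside human red blood cells in medium with human serum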; details: P. falciparum 3D7 growth, 3 d, higher = more signal
[2] = molecular target: Homeobox protein Hox-A13 (Mus musculus) (UniProt Q62424); experiment: disruptors of Hoxa13 oligonucleotide interaction – biochemical, fluorescence polarization, labeled oligonucleotide, primary screen (AID 1185); details: Hoxa13:DNA binding, 15 min, higher = more signal, called active from +8 up or from −8 down
Sequence of Homeobox protein Hox-A13 (Mus musculus) (Q62424 whole entry, looked up): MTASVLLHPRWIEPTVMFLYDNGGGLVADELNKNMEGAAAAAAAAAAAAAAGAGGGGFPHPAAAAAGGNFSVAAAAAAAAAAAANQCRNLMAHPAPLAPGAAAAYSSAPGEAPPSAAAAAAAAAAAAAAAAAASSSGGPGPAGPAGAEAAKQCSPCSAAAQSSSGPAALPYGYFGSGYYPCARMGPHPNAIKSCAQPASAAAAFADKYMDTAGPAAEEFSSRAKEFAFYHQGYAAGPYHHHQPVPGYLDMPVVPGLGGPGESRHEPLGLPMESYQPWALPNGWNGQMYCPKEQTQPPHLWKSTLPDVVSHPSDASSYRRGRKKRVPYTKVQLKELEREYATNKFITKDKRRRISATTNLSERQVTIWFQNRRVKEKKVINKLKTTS

[3] = blockers of DNA damage checkpoint Chk1 activation – imaging, HeLa, hydroxyurea, phospho-Chk1 antibody, percent positive cells, primary screen (AID 1186); details: hydroxyurea-induced phospho-Chk1 immunofluorescence imaging, higher = more signal
[4] = blockers of DNA damage checkpoint Chk1 activation – imaging, HeLa, hydroxyurea, phospho-Chk1 nuclear intensity, primary screen (AID 1187); details: hydroxyurea-induced phospho-Chk1 immunofluorescence imaging, higher = more signal; note: test concentration not given here

SMILES | z-score [1] | z-score [2] | z-score [3] | z-score [4]
C=CCC(OC(C)=O)[C@@H]1[C@@H](N(Cc2cc3ccccc3o2)C(=O)c2ccc(-c3ccccc3)cc2)c2cc(OCCCO)ccc2N1C(=O)c1ccc(-c2ccccc2)cc1 (stereo partly specified) | -1.63 | -0.639 (inactive) | -0.604 (inactive) | -0.195 (inactive)
C=CCN1C(=O)[C@@]2(O[C@@H](CCO)[C@H]([Si](C)(C)c3ccc(OC)cc3)[C@H]2C)c2cc(N3C(=O)c4cccc5cccc3c45)ccc21 | -2.57 | -2.8 (inactive) | -1.22 (inactive) | -0.751 (inactive)
CO[C@H]1O[C@H](CO)[C@@H](OC(=O)Nc2ccccc2)[C@H](OC(=O)Nc2ccccc2-c2ccccc2)[C@H]1OC(=O)Nc1ccccc1-c1ccccc1 | -1.81 | -3.12 (inactive) | -0.796 (inactive) | -0.793 (inactive)
CO[C@H]1O[C@H](CO)[C@@H](OC(=O)Nc2ccccc2)[C@H](OC(=O)Nc2ccccc2-c2ccccc2)[C@@H]1OC(=O)Nc1ccccc1-c1ccccc1 | -2.3 | -1.96 (inactive) | -0.515 (inactive) | -0.367 (inactive)
C[C@@H](OCc1ccccc1)C1NC(=O)[C@@]23C(=O)N[C@@H](Cc4ccccc4)C2[C@H](C)[C@@]2(C)O[C@H]2C3/C=C/C/C=C\CNC(=O)[C@@H]2CCCN2C1=O (stereo partly specified) | -2.58 | -7.05 (inactive) | 0.0938 (inactive) | 0.427 (inactive)
CC(C)C[C@@H]1NC(=O)[C@H]2C[C@@H](C(=O)NCCCC[N+](C)(C)C)[C@@H](c3cccc(OCCO)c3)N2C1=O | 1 | -2.24 (inactive) | 0.656 (inactive) | 0.824 (inactive)
COc1ccc([Si](C)(C)[C@@H]2[C@@H](CCn3cc([C@H](O)c4ccccc4)nn3)O[C@]3(C(=O)N(C)c4c(Br)cc(C)cc43)[C@H]2C)cc1 | -1.22 | -3.19 (inactive) | -0.973 (inactive) | -0.208 (inactive)
[N-]=[N+]=NCc1ccccc1C[C@]1(C(=O)NCc2ccccc2)N=C(c2ccc(OCCCO)cc2)O[C@H]1c1ccccc1 | -2.32 | 1.43 (inactive) | -0.901 (inactive) | -0.877 (inactive)
O=C(NO)[C@]1(Cc2ccccc2)N=C(c2ccc(OCCCO)cc2)O[C@@H]1c1ccccc1 | -1.26 | -5.15 (inactive) | -0.593 (inactive) | -0.0319 (inactive)
C=CCN1C(=O)[C@@]2(O[C@@H](CCn3cc(CCO)nn3)[C@H]([Si](C)(C)c3ccc(OC)cc3)[C@H]2C)c2cc(NC(=O)c3ccc(OC)cc3)ccc21 | -2.65 | -4.19 (inactive) | 1.09 (inactive) | 1.28 (inactive)
COCCOC(=O)N1C(=O)[C@@]2(c3cc(C#CCNC(N)=O)ccc31)[C@H](c1ccccc1OCCO)N1[C@H](c3ccccc3)[C@H](c3ccccc3)OC(=O)[C@H]1[C@@H]2C(=O)Nc1nc2ccccc2s1 | -1.89 | 1.57 (inactive) | -0.298 (inactive) | -0.154 (inactive)
C=CCNC(=O)[C@H]1[C@@H]2C(=O)O[C@@H](c3ccccc3)[C@@H](c3ccccc3)N2[C@@H](c2ccccc2OCCO)[C@]12C(=O)N(C(=O)OCCOC)c1ccc(C#CCCO)cc12 | -2.16 | -1.2 (inactive) | 0.051 (inactive) | -0.0745 (inactive)
Cc1ccc(N2C(=O)c3ccccc3[C@](C)(C(=O)NCC(F)(F)F)[C@@H]2c2ccc(CO)cc2)nc1 | -1.36 | -1.16 (inactive) | -0.326 (inactive) | -0.277 (inactive)
COC(=O)C(CC#Cc1ccc2c(c1)[C@]1(C(=O)N2)[C@H](C(N)=O)[C@H]2C(=O)O[C@H](c3ccccc3)[C@H](c3ccccc3)N2[C@@H]1c1ccc(O)cc1)C(=O)OC | -0.91 | -3.34 (inactive) | 0.16 (inactive) | 0.819 (inactive)
NCCCCCNC(=O)[C@H]1C[C@H]2C(=O)NCC(=O)N2[C@H]1c1ccc(O)cc1 | -0.223 | -0.587 (inactive) | 0.637 (inactive) | 0.791 (inactive)
COC(=O)C(CC#Cc1ccc2c(c1)[C@]1(C(=O)N2)[C@H](C(=O)O)[C@H]2C(=O)O[C@H](c3ccccc3)[C@H](c3ccccc3)N2[C@@H]1c1ccc(OCCO)cc1)C(=O)OC | -2.14 | -6.34 (inactive) | -0.192 (inactive) | 0.124 (inactive)
COC(=O)[C@@]1(CCC(=O)OC(C)(C)C)COC(c2ccc(OCCCO)cc2)=N1 | -0.478 | -2.57 (inactive) | -0.14 (inactive) | 0.264 (inactive)
CC(C)N1C(=O)c2ccccc2[C@@H](C(=O)NCc2ccccc2)[C@@H]1c1ccc(CO)cc1 | -0.3 | -0.468 (inactive) | -0.67 (inactive) | -0.869 (inactive)
C=CCC(OC(C)=O)[C@@H]1[C@@H](N(Cc2ccc(-c3ccccc3)cc2)C(=O)c2ccc(-c3ccccc3)cc2)c2cc(OCCCO)ccc2N1C(=O)c1ccc(-c2ccccc2)cc1 (stereo partly specified) | -0.883 | -0.513 (inactive) | -0.293 (inactive) | 0.122 (inactive)
C[N+](C)(C)CCCCNC(=O)[C@@H]1C[C@@H]2C(=O)NCC(=O)N2[C@@H]1c1cccc(OCCO)c1 | -0.664 | -1.4 (inactive) | 0.469 (inactive) | 1.31 (inactive)

SMILES | z-score [1] | z-score [2] | z-score [3] | z-score [4]
C[N+](C)(C)CCCC[C@@H]1NC(=O)[C@@H]2C[C@H](C(=O)NCCCCCNC(=O)CS)[C@H](c3ccc(O)cc3)N2C1=O | -0.34 | -1.22 (inactive) | -0.536 (inactive) | -0.272 (inactive)
C=CC[C@]1(C(=O)N(C)C)N=C(c2ccc(OCCCO)cc2)O[C@H]1c1ccccc1CN=[N+]=[N-] | -2.49 | -4.33 (inactive) | -0.0783 (inactive) | 0.347 (inactive)
CN1C=C(C(=O)OCCS(C)(=O)=O)C(C(=O)OCCS(C)(=O)=O)=CC(CCCO)=CC1c1cccs1 (stereo unspecified) | -0.654 | -5.5 (inactive) | -0.084 (inactive) | -0.389 (inactive)
C=CCC(OC(C)=O)[C@@H]1[C@@H](N(Cc2ccc(-c3cccc(C(F)(F)F)c3)o2)C(=O)c2ccc(-c3ccccc3)cc2)c2cc(OCCCO)ccc2N1C(=O)Cc1ccc(OC)cc1 (stereo partly specified) | -0.809 | -0.497 (inactive) | -0.138 (inactive) | -0.0148 (inactive)
Cc1ccc(N2C(=O)c3ccccc3[C@](C)(C(=O)NC3CC3)[C@@H]2c2ccc(CO)cc2)nc1 | 0.202 | -1.18 (inactive) | -0.0797 (inactive) | 0.24 (inactive)
NC(=O)NCC#Cc1ccc2c(c1)[C@]1(C(=O)N2)[C@H](c2ccc(OCCO)cc2)N2[C@H](c3ccccc3)[C@H](c3ccccc3)OC(=O)[C@H]2[C@@H]1C(=O)Nc1nc2ccccc2s1 | -0.745 | 0.706 (inactive) | 0.0953 (inactive) | 0.219 (inactive)
COCCCNC(=O)[C@@]1(C)c2ccccc2C(=O)N(Cc2cc(F)cc(C(F)(F)F)c2)[C@H]1c1ccc(CO)cc1 | -0.753 | -2.01 (inactive) | -0.1 (inactive) | 0.802 (inactive)
COCCCNC(=O)[C@@]1(Cc2ccccc2)N=C(c2ccc(OCCCO)cc2)O[C@H]1c1ccccc1N=[N+]=[N-] | -2.43 | -3.11 (inactive) | -0.362 (inactive) | -0.373 (inactive)
COc1ccc(CCNC(=O)[C@@]2(Sc3ccc(C)cc3)CC(=O)N(Cc3ccccc3)[C@@H]2c2ccc(CO)cc2I)cc1 | -1.01 | -1.1 (inactive) | 0.0564 (inactive) | 0.672 (inactive)
CCN(CC)c1ccc(N2CC=CC34O[C@@H]5C=CCOC(=O)[C@@H]5[C@H]3C(=O)N(C(C)CO)[C@@H]4C2=O)cc1 (stereo partly specified) | 0.339 | -3.29 (inactive) | 0.36 (inactive) | 0.325 (inactive)
COCCOC(=O)N1C(=O)[C@@]2(c3cc(C#CC4(O)CCCCCC4)ccc31)[C@H](C(=O)NC[C@H](O)c1ccccc1)[C@H]1C(=O)O[C@H](c3ccccc3)[C@H](c3ccccc3)N1[C@@H]2c1ccccc1OCCO | -2.11 | -0.371 (inactive) | 0.462 (inactive) | 0.992 (inactive)
CO[C@H]1O[C@H](CO)[C@@H](OC(=O)Nc2ccccc2)[C@H](OC(=O)Nc2ccc3c(c2)OCO3)[C@H]1OC(=O)Nc1ccc2c(c1)OCO2 | -2.2 | -7.83 (inactive) | -0.935 (inactive) | -0.967 (inactive)
C=C(COC)C(=O)CC[C@@H](OC(=O)c1ccccc1-c1ccccc1C(=O)O)c1cccc(OCCO)c1 | -1.24 | -4.82 (inactive) | 0.273 (inactive) | -0.307 (inactive)
C#CCN1C(C(=O)OCC)OC[C@H]1c1ccccc1 (stereo partly specified) | -1.53 | 0.387 (inactive) | -0.285 (inactive) | 0.0032 (inactive)
CC(C)(C)OC(=O)CC[C@@]12N=C(c3ccc(OCCCO)cc3)O[C@@H]1c1ccccc1N(Cc1ccccc1)C2=O | -2.19 | -1.44 (inactive) | -0.501 (inactive) | -0.284 (inactive)
CC(C)C(=C=CC[C@H](O)c1ccc(OCCO)cc1)C[C@H](O)COCc1ccccc1 | -2.65 | -4.06 (inactive) | -0.0011 (inactive) | 0.313 (inactive)
C=C(COC)C(=O)CC[C@H](OC(=O)c1cccnc1)c1cccc(OCCO)c1 | -1.66 | -3.09 (inactive) | -0.458 (inactive) | -0.203 (inactive)
C=CCNC(=O)[C@@H]1[C@H]2C(=O)O[C@H](c3ccccc3)[C@H](c3ccccc3)N2[C@H](c2ccc(O)cc2)[C@@]12C(=O)Nc1ccc(C#Cc3ccc(OC)cc3)cc12 | -0.107 | 0.296 (inactive) | -0.357 (inactive) | -0.426 (inactive)
O=C1N(CCS(=O)(=O)c2ccccc2)Cc2ccccc2[C@@H]2OC(c3ccc(OCCCO)cc3)=N[C@]12Cc1ccccc1 | -2.19 | 2.39 (inactive) | -0.354 (inactive) | 0.111 (inactive)

Reference: PubChem BioAssay
